Results as given in PubChem BioAssay (NCATS).
Where “and” joins values, the source holds several entries; their conditions need not be identical. Equal values may be shown once. Where a structure was tested more than once in an assay, its records may differ in their call. Calls of active or inactive are those of the source. Unless noted, calls follow the shape of the full dose curve.

Key:
[1] = target: Estrogen receptor (Homo sapiens) (UniProt P03372); assay: qHTS assay for small molecule antagonists of estrogen receptor alpha signaling (AID 588513; active = well fitted curve in the direction sought with a large enough effect in the signal ratio, with a control signal flat, not every such curve was filed as active; inconclusive = small, poorly fitted or top-dose-only effect, or effect the other way, or a change in a side signal; inactive = no such curve, though single readings can be large or run the other way; the % refers to the signal ratio; also: potency is read from the fitted curve at half-maximal effect)
Outline: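 Cells were plated at 5000/well and incubated 4 h at 37 C. Compounds were added as 1:2 dilution series, duplicates. 17-beta-estradiol (0.5nM final) was added for 18 h before CCF4 detection.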

[2] = target: Estrogen receptor (Homo sapiens) (UniProt P03372); assay: qHTS assay for small molecule agonists of estrogen receptor alpha signaling (AID 588514); also: nearly all actives have a fitted effect of over 70% in size; also: potency is read from the fitted curve at half-maximal effect;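 as to activation: 0% = vehicle only and 100% = reference agonist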
Outline: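 Efficacy is expressed against 20 nM 17-beta-estradiol (100%) and DMSO basal (0%); EC50 from Hill equation. Assay: beta-lactamase reporter in ER-alpha-UAS-bla HEK 293 cells, 18 h compound incubation, CCF4 detection.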

[3] = target: Glucocorticoid receptor (Homo sapiens) (UniProt P04150); assay: qHTS assay for small molecule agonists of glucocorticoid receptor signaling (AID 588532; active = well fitted curve in the direction sought with a large enough effect in the signal ratio, with a control signal flat; inconclusive = small, poorly fitted or top-dose-only effect, or a change in a side signal; inactive = no such curve, though single readings can be large or run the other way; the % refers to the signal ratio;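 also: 100% = dexamethasone at 0.1 µM and 0% = DMSO only wells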); conditions: HeLa MMTV-bla, beta-lactamase ratio, agonist, 18 h; activation: stronger effect = higher value, percent of dexamethasone control, DMSO zero
Outline: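 MMTV-bla HeLa beta-lactamase reporter cells in 1% charcoal/dextran FBS medium, compounds up to 92 uM for 18 h at 37 C, CCF4 readout; normalized to 0.1 uM dexamethasone (100%), EC50 and efficacy from Hill fits.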

[4] = target: Peroxisome proliferator-activated receptor delta (Homo sapiens) (UniProt Q03181); assay: qHTS assay for small molecule agonists of peroxisome proliferator-activated receptor delta signaling (AID 588534);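 also: 0% = DMSO basal wells and 100% = positive control agonist at 10 µM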
Outline: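 Agonist-mode qHTS; reporter cells, 5 hrs 37 C pre-incubation; compound titration, 18 hrs 37 C; CCF4 dye, 2 hrs RT; fluorescence read. EC50/efficacy via Hill fit.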

[5] = target: Vitamin D3 receptor (Homo sapiens) (UniProt P11473); assay: qHTS assay for small molecule antagonists of vitamin D receptor signaling (AID 588541);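 also: receptor activated by calcitriol during compound treatment; series mostly up to about 77 µM; % is scaled to controls: 0 for no effect and ±100 for the full control effect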
Outline: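 VDR-UAS-bla HEK293T cells in 2% charcoal-stripped FBS were stimulated with 1-alpha,25-dihydroxyvitamin D3 (3 nM final) plus compound for 16 h at 37 C. The beta-lactamase CCF4 readout was normalized to 50 nM agonist and DMSO, and Hill fits gave IC50.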

[6] = target: Vitamin D3 receptor (Homo sapiens) (UniProt P11473); assay: qHTS assay for small molecule agonists of vitamin D receptor signaling (AID 588543);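 also: 0% = DMSO basal and 100% = reference agonist control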
Outline: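 qHTS in agonist mode: compound titrations stimulate a VDR-driven β-lactamase reporter in HEK293T cells over 16 h at 37 °C. Response normalized to 50 nM 1α,25-dihydroxyvitamin D3 = 100%, DMSO = 0%; Hill fitting gives EC50 and maximal response.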

[7] = target: Retinoic acid receptor RXR-alpha (Homo sapiens) (UniProt P19793); assay: qHTS assay for small molecule agonists of retinoid X receptor alpha signaling (AID 588544);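 also: 0% = DMSO basal wells and 100% = reference agonist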
[8] = target: Thyroid hormone receptor beta (Homo sapiens) (UniProt P10828); assay: qHTS assay for small molecule agonists of thyroid hormone receptor beta signaling (AID 588545);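 also: 0% = DMSO only and 100% = 10 nM T3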
Outline: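 Compounds were tested as agonists in TR-UAS-bla-GripTite HEK 293 cells. After 18 hrs at 37 C, CCF4 substrate was added and fluorescence read after 2 hrs at room temperature.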

[9] = qHTS assay for small molecule antagonists of retinoid X receptor alpha signaling (AID 588546; active = well fitted inhibition curve with a large enough effect in the signal ratio, with a control signal flat, not every such curve was filed as active; inconclusive = small, poorly fitted or top-dose-only effect, or effect the other way, or a change in a side signal; inactive = no such curve, though single readings can be large or run the other way; the % refers to the signal ratio; also: potency is read from the fitted curve at half-maximal effect;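 as to max response: cells stimulated with 9-cis-retinoic acid as agonist; % is scaled to controls: 0 for no effect and ±100 for the full control effect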); conditions: HEK293T RXRa-UAS-bla, beta-lactamase ratio, antagonist mode; measured here: W530 green channel, cytotoxicity proxy
Outline: (§1)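 Beta-lactamase reporter inhibition, read as CCF4 fluorescence ratio (ex 405, em 460/530 nm) after 2 h at RT. HEK293T UAS-bla cells, 2500/well, were stimulated with 9-cis-RA at 500 or 100 nM final alongside test compound for 18 h at 37 C.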

[10] = target: Retinoic acid receptor RXR-alpha (Homo sapiens) (UniProt P19793); assay: as above; conditions: HEK293T RXRa-UAS-bla, beta-lactamase ratio, antagonist mode
Outline: as §1

[11] = qHTS assay for small molecule activators of the p53 signaling pathway (AID 651743; active = well fitted activation curve with a large enough effect in the signal ratio, not every such curve was filed as active; inconclusive = small, poorly fitted or top-dose-only effect, or a change in a side signal; the % refers to the signal ratio; also: potency is read from the fitted curve at half-maximal effect; as to activation: series mostly up to about 92 µM; % of control where 0% means no effect); conditions: HCT-116 p53RE-bla, beta-lactamase FRET ratio, 16 h; activation: stronger effect = higher value
Outline: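 Following 16 hours of compound exposure at 37 C, HCT-116 cells bearing the p53RE-bla reporter were loaded with LiveBLAzer B/G FRET substrate for 2 hours at room temperature and fluorescence intensity was recorded.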

[12] = qHTS assay for small molecule activators of the nuclear factor-kappa B (NF-kB) signaling pathway (AID 651749; active = well fitted activation curve with a large enough effect in the signal ratio; inconclusive = small, poorly fitted or top-dose-only effect, or a change in a side signal; the % refers to the signal ratio; also: series mostly up to about 77 µM; % of control where 0% means no effect); conditions: NF-kB-bla ME-180 cells, beta-lactamase FRET ratio, 16 h; activation: stronger effect = higher value
Outline: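 In this qHTS format, compounds acting as activators increase NF-kB-driven beta-lactamase in ME-180 cells, measured as disrupted FRET after 16 hr exposure at 37C and 5% CO2.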

[13] = qHTS assay for environmental chemicals that activate the Aryl hydrocarbon Receptor (AhR) signaling pathway (AID 651777; active = well fitted curve in the direction sought with a large enough effect; inconclusive = small, poorly fitted or top-dose-only effect, or another doubt; inactive = no such curve, though single readings can be large; an effect the other way counts as inactive or inconclusive; also: % of control where 0% means no effect; nearly all actives have a fitted effect of over 15% in size); conditions: 1A2-DRE human hepatoma cells, luciferase, 24 h; activation: stronger effect = higher value
Outline: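 Concentration–response screening used 1,200 1A2-DRE cells per well, 24 hr compound exposure (37 C, 5% CO2), and One-Glo luminescence as the AhR-driven CYP1A2 reporter signal.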

[14] = target: Peroxisome proliferator-activated receptor alpha (Homo sapiens) (UniProt Q07869); assay: qHTS assay for small molecule agonists of the peroxisome proliferator-activated receptor alpha (PPARalpha) signaling pathway (AID 651778; active = well fitted curve in the direction sought with a large enough effect; inconclusive = small, poorly fitted or top-dose-only effect, or another doubt; inactive = no such curve, though single readings can be large; an effect the other way counts as inactive or inconclusive; also: % of control where 0% means no effect); conditions: PathHunter PPARalpha complementation, chemiluminescence, 6 h; max response: stronger effect = higher value
Outline: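 Enzyme-fragment complementation assay in which ligand-bound PPARalpha translocates and forms an active enzyme that generates chemiluminescence. Cells were plated overnight, exposed to compound for 6 hr at 37 C, and then given detection reagent for 60 min at room temperature.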

[15] = qHTS assay for small molecule agonists of the antioxidant response element (ARE) signaling pathway measured by Nrf2-dependant transcriptional activity - cell viability counter screen (AID 720653; active = well fitted curve in the direction sought with a large enough effect in the repeat runs; inconclusive = weak or mixed curves; inactive = no such curve, though single readings can be large; an effect the other way counts as inactive or inconclusive; also: % is scaled to controls: 0 for no effect and ±100 for the full control effect); conditions: ARE-bla HepG2 viability, CellTiter-Glo ATP luminescence, 16 h; max response: stronger effect = lower value
Outline: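 ARE-bla HepG2 cells treated with compounds for 16 h at 37C; this counter screen measures viability as intracellular ATP by CellTiter-Glo luminescence after 30 min at room temperature.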

[16] = qHTS assay for cell viability of the p53RE-bla HCT-116 cell line (AID 743292; active = well fitted curve in the direction sought with a large enough effect; inconclusive = small, poorly fitted or top-dose-only effect, or another doubt; inactive = no such curve, though single readings can be large; an effect the other way counts as inactive or inconclusive; also: nearly all actives have a fitted effect of over 55% in size; also: potency is read from the fitted curve at half-maximal effect)
Outline: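 Compound-exposed HCT-116 (p53RE-bla) cells, 4,000 per well, were kept 16 h at 37 C following a 5 h preincubation. Cell number was estimated from total ATP by CellTiter-Glo luminescence read after 30 min at room temperature.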

[17] = target: Nuclear receptor subfamily 1 group I member 2 (Rattus norvegicus) (UniProt Q9R1A7); assay: qHTS assay for small molecule activators of the rat pregnane X receptor (rPXR) signaling pathway (AID 651751; call rule not given here; also: 0% is about no effect); conditions: rPXR reporter cells, luciferase (One-Glo), 24 h
[18] = target: Peroxisome proliferator-activated receptor gamma (Homo sapiens) (UniProt P37231); assay: qHTS assay for small molecule agonists of peroxisome proliferator-activated receptor gamma signaling (AID 588536; active = well fitted curve in the direction sought with a large enough effect in the signal ratio, with a control signal flat, not every such curve was filed as active; inconclusive = small, poorly fitted or top-dose-only effect, or effect the other way, or a change in a side signal; inactive = no such curve, though single readings can be large or run the other way; the % refers to the signal ratio;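 also: 0% = DMSO basal wells and 100% = rosiglitazone at 2 µM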)
Outline: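 This is an agonist-mode beta-lactamase reporter assay in HEK293 PPAR-gamma-UAS-bla cells with 1% charcoal/dextran FBS. Compound titrations ran 16 h at 37 C before CCF4 detection. EC50 and efficacy are Hill fits scaled to 2 uM rosiglitazone (100%) and DMSO basal.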

[19] = qHTS assay for small molecule agonists of the antioxidant response element (ARE) signaling pathway measured by Nrf2-dependant transcriptional activity (AID 720636; active = well fitted curve in the direction sought with a large enough effect in the repeat runs; inconclusive = weak or mixed curves; inactive = no such curve, though single readings can be large; an effect the other way counts as inactive or inconclusive; also: potency is read from the fitted curve at half-maximal effect;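 as to activation: HepG2 cells with an ARE-driven luciferase reporter; % of control where 0% means no effect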)
Outline: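 Attachment 6 hr at 37 C, then compound versus DMSO vehicle for 16 hr in ARE-luc HepG2 cells (1% dialyzed FBS); luminescence recorded 30 min after ONE-Glo addition at room temperature.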

[20] = qHTS assay for cell viability of HEK293 cells (AID 743288; active = well fitted curve in the direction sought with a large enough effect; inconclusive = small, poorly fitted or top-dose-only effect, or another doubt; inactive = no such curve, though single readings can be large; an effect the other way counts as inactive or inconclusive; also: % is scaled to controls: 0 for no effect and ±100 for the full control effect; nearly all actives have a fitted effect of over 50% in size); conditions: ATP luminescence (CellTiter-Glo), 18 h; max response: stronger effect = lower value
Outline: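 Quantitative high-throughput screen: compounds were pinned onto parental HEK293 cells (2,000 per well) after a minimum 5 h settling at 37 C, incubated 18 h at 37 C, and intracellular ATP measured by luciferase luminescence.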

Chain of Peroxisome proliferator-activated receptor delta (Homo sapiens) (Q03181 whole entry, looked up): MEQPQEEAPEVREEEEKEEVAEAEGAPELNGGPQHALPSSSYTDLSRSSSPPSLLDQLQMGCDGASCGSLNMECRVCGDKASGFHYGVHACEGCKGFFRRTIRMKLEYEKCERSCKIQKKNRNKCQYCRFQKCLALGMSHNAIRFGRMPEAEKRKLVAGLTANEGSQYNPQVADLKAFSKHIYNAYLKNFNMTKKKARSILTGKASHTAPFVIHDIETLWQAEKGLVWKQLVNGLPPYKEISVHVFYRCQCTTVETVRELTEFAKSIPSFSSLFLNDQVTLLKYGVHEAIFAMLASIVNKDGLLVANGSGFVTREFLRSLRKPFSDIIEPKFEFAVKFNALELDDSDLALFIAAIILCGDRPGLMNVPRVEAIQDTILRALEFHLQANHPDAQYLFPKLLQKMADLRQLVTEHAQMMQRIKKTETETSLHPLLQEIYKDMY
Chain of Retinoic acid receptor RXR-alpha (Homo sapiens) (P19793 whole entry, looked up): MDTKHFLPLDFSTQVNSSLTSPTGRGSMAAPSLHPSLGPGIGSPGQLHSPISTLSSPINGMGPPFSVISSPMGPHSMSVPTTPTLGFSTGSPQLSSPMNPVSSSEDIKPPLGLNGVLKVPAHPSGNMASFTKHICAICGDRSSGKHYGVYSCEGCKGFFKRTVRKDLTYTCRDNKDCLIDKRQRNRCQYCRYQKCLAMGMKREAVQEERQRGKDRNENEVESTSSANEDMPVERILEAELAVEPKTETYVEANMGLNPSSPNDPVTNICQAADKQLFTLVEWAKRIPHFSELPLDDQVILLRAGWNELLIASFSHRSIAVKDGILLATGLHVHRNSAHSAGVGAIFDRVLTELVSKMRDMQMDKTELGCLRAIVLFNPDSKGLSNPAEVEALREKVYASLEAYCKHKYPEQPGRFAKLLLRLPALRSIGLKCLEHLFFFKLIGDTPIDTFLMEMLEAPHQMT
Chain of Vitamin D3 receptor (Homo sapiens) (P11473 whole entry, looked up): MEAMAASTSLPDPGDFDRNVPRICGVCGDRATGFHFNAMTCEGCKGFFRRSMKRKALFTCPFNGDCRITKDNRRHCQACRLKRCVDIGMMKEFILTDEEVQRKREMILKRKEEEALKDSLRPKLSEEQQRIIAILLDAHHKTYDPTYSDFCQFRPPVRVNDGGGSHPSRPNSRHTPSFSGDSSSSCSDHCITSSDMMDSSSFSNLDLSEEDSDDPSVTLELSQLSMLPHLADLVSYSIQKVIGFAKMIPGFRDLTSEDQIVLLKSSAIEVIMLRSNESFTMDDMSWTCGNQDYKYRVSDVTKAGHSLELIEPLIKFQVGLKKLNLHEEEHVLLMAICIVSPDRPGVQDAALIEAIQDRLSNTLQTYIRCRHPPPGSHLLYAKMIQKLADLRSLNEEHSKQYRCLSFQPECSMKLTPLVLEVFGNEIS
Chain of Estrogen receptor (Homo sapiens) (P03372 whole entry, looked up): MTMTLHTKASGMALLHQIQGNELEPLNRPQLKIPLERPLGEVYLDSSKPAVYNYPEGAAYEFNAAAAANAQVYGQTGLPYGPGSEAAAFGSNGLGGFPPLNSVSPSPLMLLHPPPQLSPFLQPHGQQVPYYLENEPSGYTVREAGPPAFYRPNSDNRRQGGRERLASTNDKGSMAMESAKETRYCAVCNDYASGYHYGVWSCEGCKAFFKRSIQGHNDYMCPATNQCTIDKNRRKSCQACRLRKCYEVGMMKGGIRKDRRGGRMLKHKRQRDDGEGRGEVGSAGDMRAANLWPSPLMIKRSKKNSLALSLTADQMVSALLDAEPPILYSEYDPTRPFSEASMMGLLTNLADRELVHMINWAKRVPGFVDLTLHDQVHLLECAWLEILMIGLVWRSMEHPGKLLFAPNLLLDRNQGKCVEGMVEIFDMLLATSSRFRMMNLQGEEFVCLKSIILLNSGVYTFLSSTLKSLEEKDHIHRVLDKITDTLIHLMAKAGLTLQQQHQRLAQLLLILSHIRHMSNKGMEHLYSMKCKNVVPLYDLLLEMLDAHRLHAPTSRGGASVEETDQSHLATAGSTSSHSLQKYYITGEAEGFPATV
Chain of Peroxisome proliferator-activated receptor alpha (Homo sapiens) (Q07869 whole entry, looked up, the tested form may be a part): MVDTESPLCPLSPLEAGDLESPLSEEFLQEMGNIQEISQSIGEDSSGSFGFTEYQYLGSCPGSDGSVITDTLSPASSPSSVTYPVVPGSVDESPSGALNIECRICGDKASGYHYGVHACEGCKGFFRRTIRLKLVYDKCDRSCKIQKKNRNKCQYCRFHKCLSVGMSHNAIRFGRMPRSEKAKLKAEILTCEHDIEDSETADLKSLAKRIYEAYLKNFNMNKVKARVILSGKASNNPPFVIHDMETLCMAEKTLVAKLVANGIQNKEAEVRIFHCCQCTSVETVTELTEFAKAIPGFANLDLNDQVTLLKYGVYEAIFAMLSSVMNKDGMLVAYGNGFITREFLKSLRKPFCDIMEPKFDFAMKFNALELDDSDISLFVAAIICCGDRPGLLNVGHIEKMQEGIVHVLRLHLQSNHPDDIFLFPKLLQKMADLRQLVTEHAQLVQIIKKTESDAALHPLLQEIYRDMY
Chain of Nuclear receptor subfamily 1 group I member 2 (Rattus norvegicus) (Q9R1A7 whole entry, looked up): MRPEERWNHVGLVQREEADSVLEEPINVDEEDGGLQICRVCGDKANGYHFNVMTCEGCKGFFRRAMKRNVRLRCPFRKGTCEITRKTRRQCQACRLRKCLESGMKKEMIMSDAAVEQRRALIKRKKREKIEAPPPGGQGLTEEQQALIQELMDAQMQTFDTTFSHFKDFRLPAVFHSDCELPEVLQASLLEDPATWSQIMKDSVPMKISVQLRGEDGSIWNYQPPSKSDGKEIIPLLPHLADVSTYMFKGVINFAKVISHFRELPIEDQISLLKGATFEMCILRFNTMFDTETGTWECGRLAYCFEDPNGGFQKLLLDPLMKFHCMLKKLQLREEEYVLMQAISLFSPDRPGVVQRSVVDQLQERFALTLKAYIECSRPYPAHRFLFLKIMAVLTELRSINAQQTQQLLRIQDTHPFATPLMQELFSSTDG
Chain of Glucocorticoid receptor (Homo sapiens) (P04150 whole entry, looked up): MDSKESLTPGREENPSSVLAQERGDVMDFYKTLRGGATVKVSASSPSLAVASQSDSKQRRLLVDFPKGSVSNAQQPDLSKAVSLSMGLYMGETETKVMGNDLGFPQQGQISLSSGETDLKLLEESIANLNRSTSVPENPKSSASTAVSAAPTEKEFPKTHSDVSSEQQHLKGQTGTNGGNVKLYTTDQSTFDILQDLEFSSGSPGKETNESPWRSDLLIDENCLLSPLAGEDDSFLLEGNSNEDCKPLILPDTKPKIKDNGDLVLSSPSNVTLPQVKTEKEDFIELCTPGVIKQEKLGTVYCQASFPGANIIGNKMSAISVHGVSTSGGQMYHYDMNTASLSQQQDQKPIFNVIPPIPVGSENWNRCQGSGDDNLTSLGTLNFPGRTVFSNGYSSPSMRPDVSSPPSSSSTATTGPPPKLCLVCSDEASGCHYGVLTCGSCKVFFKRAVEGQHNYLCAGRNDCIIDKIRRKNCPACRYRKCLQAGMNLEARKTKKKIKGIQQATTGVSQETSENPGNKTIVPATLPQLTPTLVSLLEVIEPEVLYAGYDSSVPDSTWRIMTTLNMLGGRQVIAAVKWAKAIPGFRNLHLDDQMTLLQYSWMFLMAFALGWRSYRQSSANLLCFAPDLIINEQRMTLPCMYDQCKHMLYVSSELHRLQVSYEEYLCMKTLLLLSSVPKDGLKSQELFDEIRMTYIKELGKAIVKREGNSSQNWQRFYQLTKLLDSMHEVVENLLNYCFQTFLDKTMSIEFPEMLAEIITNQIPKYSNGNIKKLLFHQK
Chain of Thyroid hormone receptor beta (Homo sapiens) (P10828 whole entry, looked up): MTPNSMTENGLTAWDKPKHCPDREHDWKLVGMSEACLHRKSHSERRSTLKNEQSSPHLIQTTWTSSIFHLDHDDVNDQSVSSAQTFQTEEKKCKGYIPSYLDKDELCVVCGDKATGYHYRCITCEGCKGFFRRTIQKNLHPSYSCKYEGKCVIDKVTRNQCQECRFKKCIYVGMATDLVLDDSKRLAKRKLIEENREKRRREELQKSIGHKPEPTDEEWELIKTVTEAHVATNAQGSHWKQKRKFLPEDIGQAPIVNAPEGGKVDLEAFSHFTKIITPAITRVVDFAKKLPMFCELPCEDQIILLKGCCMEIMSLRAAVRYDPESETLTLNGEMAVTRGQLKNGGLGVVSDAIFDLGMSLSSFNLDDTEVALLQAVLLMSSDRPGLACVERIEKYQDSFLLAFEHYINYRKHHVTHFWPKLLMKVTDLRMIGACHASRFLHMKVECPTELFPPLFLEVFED
Chain of Peroxisome proliferator-activated receptor gamma (Homo sapiens) (P37231 whole entry, looked up): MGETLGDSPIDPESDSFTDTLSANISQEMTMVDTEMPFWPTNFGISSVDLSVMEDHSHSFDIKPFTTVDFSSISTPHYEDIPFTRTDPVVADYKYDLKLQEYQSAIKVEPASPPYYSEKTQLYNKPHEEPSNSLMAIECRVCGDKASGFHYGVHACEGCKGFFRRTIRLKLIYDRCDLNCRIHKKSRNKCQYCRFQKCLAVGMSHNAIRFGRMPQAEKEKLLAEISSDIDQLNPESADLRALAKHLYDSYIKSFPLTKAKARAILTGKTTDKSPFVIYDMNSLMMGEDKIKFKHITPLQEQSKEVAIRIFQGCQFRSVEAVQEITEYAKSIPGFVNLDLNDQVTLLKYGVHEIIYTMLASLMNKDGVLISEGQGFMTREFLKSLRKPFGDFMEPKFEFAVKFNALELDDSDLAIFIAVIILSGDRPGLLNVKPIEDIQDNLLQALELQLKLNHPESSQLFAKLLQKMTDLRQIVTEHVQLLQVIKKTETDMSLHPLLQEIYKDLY

CCC[CH2][Sn]([CH2]CCC)([O]C(C)=O)[O]C(C)=O
inactive: Potency [1] | activation [3] -12.8% | outcome [4] | Potency [5] | outcome [6] | Potency [7] | Potency [8] | activation [11] 4.26% | activation [12] 0.746% | activation [13] -0.036% | max response [14] -2.27% | max response [15] -3.33% | Potency [16] | max response [17] -0.354%
active: Potency [2] 0.794 µM | Potency [10] 22.4 µM
2.17%: max response [9]

COC(=O)NS(=O)(=O)c1ccc(N)cc1
inactive: Potency [1] | Potency [2] | activation [3] -1.43% and 1.04% | outcome [4] | Potency [18] | Potency [5] | outcome [6] | Potency [7] | Potency [8] | max response [10] -10.8% and -3.57% | activation [11] -7.42% and -0.724% | activation [12] -0.373% and -0.594% | activation [13] -0.0088% and 0.402% | max response [14] 0.635% and -1.36% | Potency [19] | max response [15] 9.3% and -4.17% | max response [20] 0.196% and -9.27% | Potency [16] | max response [17] 2.14% and -3.25%
6.39% and -8.17%: max response [9]

O=Nc1ccc(Nc2ccccc2)cc1
active: Potency [1] 12.6 µM [inconclusive] | Potency [2] 5.01 µM | Potency [11] 50.1 µM | Potency [19] 21.7 µM
inactive: outcome [4] | outcome [6] | activation [11] 19.9% | activation [13] 6.01%

CC(Oc1cc(Cl)c(Cl)cc1Cl)C(=O)O (stereo not given)
inactive: Potency [1] | Potency [2] | activation [3] -0.156% | outcome [4] | Potency [5] | outcome [6] | Potency [7] | max response [10] 1.54% | activation [13] 2.71% | max response [14] -0.109% | Potency [19] | max response [20] 0.242% | Potency [16] | max response [17] 2.63%
-19.8%: max response [9]

CCOP(OCC)OCC
-5.06%: max response [9]
inactive: Potency [1] | Potency [2] | Potency [18] | Potency [7] | Potency [8] | max response [10] -9.86% | activation [11] 0.684% | activation [12] -0.0576% | activation [13] 1.72% | max response [14] -2.48% | Potency [19] | max response [15] -4.24% | max response [20] 0.538% | Potency [16] | max response [17] 0.674%

COP(=S)(OC)Oc1nc(Cl)c(Cl)cc1Cl
2.88%: max response [9]
inactive: Potency [1] | Potency [2] | activation [3] 1.34% | Potency [8] | max response [10] 15.1% | activation [11] 10.9% | activation [13] 0.0215% | max response [14] -0.488% | Potency [19] | max response [15] -2.62% | max response [20] -14.5% | Potency [16] | max response [17] -1.85%

CCOc1ccc(C(C)(C)COCc2cccc(Oc3ccccc3)c2)cc1
-7.02%: max response [9]
inactive: Potency [1] | Potency [2] | activation [3] -0.996% | Potency [18] | Potency [5] | outcome [6] | Potency [8] | max response [10] -7.6% | activation [11] -0.0413% | activation [12] 2.46% | activation [13] 1.55% | max response [14] -1.64% | Potency [19] | max response [15] -4.24% | max response [20] -6.28% | Potency [16]

COCC(=O)N(c1c(C)cccc1C)[C@H](C)C(=O)OC
-4.91%: max response [9]
inactive: Potency [1] | Potency [2] | Potency [18] | Potency [5] | outcome [6] | Potency [7] | max response [10] -14.1% | activation [11] -0.822% | activation [13] 1.21% | max response [14] -0.29% | Potency [19] | max response [15] -2.34% | max response [20] -1.89% | Potency [16] | max response [17] -0.694%

O=c1[nH]c2ccccc2c(=O)o1
inactive: Potency [1] | Potency [2] | activation [3] -0.7% | outcome [4] | Potency [18] | Potency [5] | outcome [6] | Potency [7] | Potency [8] | max response [10] -21.4% | activation [11] 1.12% | activation [12] -0.747% | activation [13] 0.82% | max response [14] -3.96% | Potency [19] | max response [15] -1.48% | max response [20] -10.1% | Potency [16] | max response [17] -5.81%
-14.4%: max response [9]

COC(=O)c1ccccc1CS(=O)(=O)NC(=O)Nc1nc(OC)cc(OC)n1
inactive: Potency [1] | Potency [2] | activation [3] -0.772% | outcome [4] | Potency [18] | Potency [5] | outcome [6] | Potency [7] | Potency [8] | max response [10] -11% | activation [11] -2.78% | activation [12] -0.866% | activation [13] -0.954% | max response [14] -0.343% | Potency [19] | max response [15] -5.06% | max response [20] -8.65% | Potency [16] | max response [17] -0.458%
1.62%: max response [9]

Oc1ccc(C2(c3ccc(O)cc3)c3ccccc3-c3ccccc32)cc1
inactive: Potency [2] | activation [3] -14.6% | outcome [4] | outcome [6] | activation [13] -0.464% | max response [14] -1.22% | max response [15] -12.4% | max response [20] -3.45% | max response [17] -3.03%
active: Potency [1] 15.8 µM [inhibitor] | Potency [11] 39.8 µM | Potency [16] 31.6 µM
